# Bioassay records from PubChem BioAssay.
# MK inhibit: S. pneumoniae mevalonate kinase inhibition; AID 555; 65,000 compounds, 0.48% hits; inhibition, % at 10 µM; purified MK, PK/LDH-coupled NADH absorbance 340 nm;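 active = ranked among the strongest by inhibition in the single 10 µM screen, a fixed top-ranked set picked for dose follow-up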
# PMK inhibit: blocks S. pneumoniae phosphomevalonate kinase; purified PMK, PK/LDH-coupled NADH absorbance 340 nm; 65,000 compounds, 0.49% hits; inhibition, % at 10 µM;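 active = top-ranked compounds by inhibition in the single 10 µM screen, taking a fixed number of the strongest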;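 note: 0% = full reaction with DMSO carrier and 100% = background rate without enzyme reaction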
# NADH coupling: inhibition of NAD/NADH coupling enzymes, library profiling | AID 774 | IC50, µM (top dose mostly 10 µM), without a hit: at the top dose inhibition | coupled PK/LDH NADH assays, four targets | 65,000 compounds, 0.02% hits;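 active = single-dose screening hits from any of four coupled enzyme assays that gave an IC50 when retested across doses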;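 note: the DPM-DC format reads NADH fluorescence rather than 340 nm absorbance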
# Fluor 339 460: intrinsic fluorescence of library compounds, ex339/em460 – biochemical, MLSMR library, data from DPM-DC assay, artefact control, profiling panel. compound autofluorescence, ex339/em460 nm, NADH buffer; stronger effect = higher value; 1 = no-compound wells, NADH background. fluorescence fold increase at 10 µM. 65,000 compounds, 5.5% hits. AID 709;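 active = at 10 µM, mean starting fluorescence two-fold or more over control wells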;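 note: signal is the first read of a kinetic run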
# Spn DPM-DC inh: inhibitors of Streptococcus pneumoniae diphosphomevalonate decarboxylase; purified DPM-DC, PK/LDH coupled NADH fluorescence; calls only at 10 µM; 65,000 compounds, 0.49% hits; AID 556;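 active = the 320 compounds with the highest percent inhibition in the single-dose primary screen, excluding strongly autofluorescent ones, cut at about 32% in these data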;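 note: kinetic rate of NADH fluorescence loss reporting ADP formed by the decarboxylase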
# Active calls of the source: *; i = inactive; . = no result shown; + = active, no number. This is a sample that favours compounds with a hit; in the whole collection about 6.6% have one here.
SMILES,MK inhibit,PMK inhibit,NADH coupling,Fluor 339 460,Spn DPM-DC inh
CC1CN(S(=O)(=O)c2cccc(-c3cn4cccnc4n3)c2)CC(C)O1 (stereo unspecified),5,4,5%,3.8*,.
NC(=O)CSc1nnc(-c2ccc(S(=O)(=O)N3CCOCC3)cc2)n1CC1CCCO1 (stereo unspecified),12,14,9%,1.1,i
CC(C)CNC(=O)CN(C1CCCCC1)S(=O)(=O)c1ccccc1,10,0,9%,1.1,i
Cc1ccc(-c2cc(C(F)F)n3ncc(C(=O)N4CCN5CCCC5C4)c3n2)cc1 (stereo unspecified),0,1,5%,1.8,i
O=C(CN1CCN(C2CCCCC2)CC1)NCCC1=CCCCC1,61*,4,22%,1.1,i
O=C(Cn1cccc1C(=O)c1ccccc1)NCc1cccs1,0,14,5%,1,i
CC(=O)Nc1ccc(-c2nc3c(C)cccc3[nH]2)cc1,4,8,10%,2.1*,i
CCOC(=O)c1cc(-c2cccs2)nc2onc(C)c12,0,11,6%,4.8*,.
O=C(COc1ccccc1)N1CCN(C(=O)Cc2ccccc2)CC1,7,2,3%,1.1,i
Cc1cc(NC(=O)c2cnc3ccccn3c2=O)no1,0,15,15%,3.7*,i
CC1(C)Cc2c(C#N)c(N3CCCC3)nc(-c3ccco3)c2CO1,7,11,9%,2.2*,.
Cc1cc(-n2c(=O)c(C#N)cc3c(=O)n4ccccc4nc32)no1,9,16,13%,3.8*,.
COc1cc(-c2noc(-c3cccs3)n2)cc(OC)c1OC,5,11,6%,1.1,i
CC1CCCN(C(=O)C2CCN(S(=O)(=O)c3cccc4cccnc34)CC2)C1 (stereo unspecified),3,0,1%,1.1,i
CCOC(=O)CSc1cn2c(n1)CCC2,2,0,2%,1.1,i
Cc1cc(N2CCC(C(=O)NC3CCCCC3)CC2)nc(-c2ccccc2)n1,3,6,3%,1.1,i
Cc1cc(NCc2ccco2)nc2cc(O)ccc12,3,0,2%,2.1*,.
COc1ccc(S(=O)(=O)N2CCN(C(=O)CCC3CCCC3)CC2)cc1,7,6,7%,1.1,i
CNc1oc(-c2ccccc2)nc1C#N,9,5,7%,2.1*,.
CCOc1ccc(OCC)c(NC(=O)CN2CCN(c3cccc(C)c3C)CC2)c1,62*,0,21%,1.1,i
COC(=O)c1cc(=O)nc2sc(-c3cccs3)nn12,0,10,3%,2.7*,.
COc1ccccc1CN(Cc1cc2cc(C)cc(C)c2[nH]c1=O)Cc1nnnn1CC1CCCO1 (stereo unspecified),0,26*,9%,1.3,i
CCn1c2ccccc2c2nnc(SCC(=O)N3CC(C)OC(C)C3)nc21 (stereo unspecified),6,15,8%,1.1,i
CC(=O)Nc1c(-c2ccccc2)nc2ncccn12,7,0,4%,2.2*,.
O=C(COC(=O)C1(c2ccccc2)CC1)N1CCN(c2ccc(F)cc2)CC1,0,21,7%,1,i
SMILES,MK inhibit,PMK inhibit,NADH coupling,Fluor 339 460,Spn DPM-DC inh
COc1ccc(S(=O)(=O)NCC(=O)N(CC(=O)NCC2CCCO2)c2ccccc2C)cc1 (stereo unspecified),8,18,4%,1.1,i
COc1ccccc1S(=O)Cc1ccc(C(=O)NCCc2ccc(Cl)cc2)o1 (stereo unspecified),7,1,3%,1,i
O=C(c1coc(=O)c(Br)c1)N1CCOCC1,0,3,6%,1.9,i
CC(C)CNS(=O)(=O)c1ccccc1C(=O)N1CCCCC1,8,5,4%,1.1,i
CCOC(=O)c1nnn(CC(=O)Nc2ccccc2OC)c1C(=O)OCC,0,19,6%,1.1,i
COc1ccccc1-c1cc(C(=O)Nc2ccccc2SC)no1,5,11,15%,2.8*,i
COc1cc(NC(=O)c2ccc3c(c2)OCO3)ccc1NC(=O)C(C)C,0,7,7%,1.5,i
CCOC(=O)C(C)n1cnc2c(nnn2-c2cccc(Cl)c2)c1=O (stereo unspecified),4,11,5%,1.1,i
Cc1oc2cc(O)ccc2c(=O)c1Oc1ccccc1,5,0,3%,2.2*,.
O=C(c1cc2c(=O)oc3ccccc3c2s1)N1CCN(c2ccccn2)CC1,10,0,3%,0.94,i
Cc1csc2ncc(C(=O)NCc3ccccc3Cl)c(=O)n12,6,1,4%,2.1*,.
COc1ccc(C(=O)c2oc3ccccc3c2N)cc1,10,0,9%,1.5,i
CCCCn1cnc2c(c1=O)c1nc3ccccc3nc1n2Cc1ccc2c(c1)OCO2,2,0,1%,2.3*,.
CCOc1cc(S(=O)(=O)NCC2OCCc3ccccc32)c(OCC)cc1-n1cnnn1 (stereo unspecified),0,0,0%,3.9*,.
CCc1cc(C(=O)Cc2ccc(F)cc2)c(O)cc1O,6,4,4%,1,i
c1ccc(Cn2nnc3c(Nc4ccc5c(c4)OCO5)nc(C4CC4)nc32)cc1,0,0,0%,3.7*,.
CCc1cc2c(=O)c(-c3nc4ccccc4n3C)c(C(C)C)oc2c(CN2CCN(C)CC2)c1O,6,19,13%,2.2*,.
Cc1ccc2cc(C#N)c(SCC(=O)NCc3ccco3)nc2c1,5,10,5%,1.2,i
COc1ccccc1NC(=O)NC1(C(=O)N2CCC(O)CC2)CCCCC1,9,0,1%,1.1,i
CC(=O)C1=C(O)C(=O)N(Cc2ccco2)C1c1ccc(F)cc1 (stereo unspecified),11,3,5%,1,i
CCCN1C2=NCCN2c2cc(C)c(C)cc21,2,7,3%,1.1,i
CCOC(=O)N1CCN(C(=O)CCc2c(C)nc3c(c(C)nn3-c3ccc(C)c(C)c3)c2C)CC1,7,13,11%,2.6*,+
Cc1cccc(S(=O)(=O)c2c(N)n(/N=C/c3ccco3)c3nc4ccccc4nc23)c1,17,13,10%,3.1*,i
Cn1c(Cc2csc(N)n2)nnc1SCC(=O)NCc1ccccc1,3,13,6%,1,i
Cc1ccc2[nH]c3c(N4CCOCC4)ncnc3c2c1,2,0,2%,2.5*,.
CN1C(=O)OC2(C)CCc3ccccc3C12C (stereo unspecified),0,31*,10%,1.1,i
CC1(C(=O)N(CC(=O)NC2CCCC2)C2CCCC2)CC(=O)N=C2C=CC=CN21 (stereo unspecified),5,8,7%,3.8*,.
CCOC(=O)c1c(C)oc2cc(Br)c(OC(=O)N3CCOCC3)cc12,5,4,3%,1.1,i
CCOC(=O)N1CCC(NC(=O)c2cc3c(-c4ccc(Cl)cc4)nn(C)c3s2)CC1,6,10,8%,2.1*,.
